From the supplement of paper PMC6089552
Hit rate of the full screen: of about 3,200 compounds, about 300 (9.4%) showed activity. Only a selection was taken, and actives are over-represented in it overall.

System: A673/TR/shEF
Test: cell viability (LOESS-normalised, relative to median of negative controls) (log2 ratio); higher = more viable cells (less compound effect), active = hit call of the paper (over 3 MAD below the median)
Conditions: treatment time: 72 h
Outline: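 A673/TR/shEF Ewing sarcoma cells were plated at 1,500 per well in 384-well plates and cultured with or without doxycycline, added 24 h before compounds, to induce EWS-FLI1 shRNA knockdown. Library compounds at two or more concentrations, alongside DMSO controls, were applied for three days. Cell viability was measured by CellTiter-Glo luminescence on an Envision reader. Readings were LOESS-corrected per plate, divided by the median of negative controls and log2-transformed, and hits were wells lying at least three median absolute deviations from the median of all screened wells.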

[1] = 0.25 µM, library screen: screen1, EWS-FLI1 expression: high (no doxycycline)
[2] = 0.25 µM, library screen: screen1, EWS-FLI1 expression: low (doxycycline-induced shRNA knockdown)
[3] = 2.5 µM, library screen: screen1, EWS-FLI1 expression: high (no doxycycline)
[4] = 2.5 µM, library screen: screen1, EWS-FLI1 expression: low (doxycycline-induced shRNA knockdown)
[5] = 0.25 µM, library screen: screen2, EWS-FLI1 expression: high (no doxycycline)
[6] = 0.25 µM, library screen: screen2, EWS-FLI1 expression: low (doxycycline-induced shRNA knockdown)
[7] = 2.5 µM, library screen: screen2, EWS-FLI1 expression: high (no doxycycline)
[8] = 2.5 µM, library screen: screen2, EWS-FLI1 expression: low (doxycycline-induced shRNA knockdown)

Measured: cell viability (log2)

COc1cc2c(cc1OC)[C@@]13CCN4CC5=CCO[C@H]6CC(=O)N2[C@H]1[C@H]6[C@H]5C[C@H]43
inactive: [1] 0.0057 | [2] 0.0368 | [3] 0.098 | [4] -0.0757

Nc1ncnc2c1ncn2C1OC2COP(O)(=S)OC2C1O (stereo not given)
inactive: [5] 0.0926 | [6] 0.132 | [7] 0.0861 | [8] 0.0676

CNc1ccc2oc(C[C@@H]3OC4(CC[C@@H]3C)O[C@H](C(C)C(=O)c3ccc[nH]3)[C@H](C)C[C@H]4C)nc2c1C(=O)O (stereo not given in full)
active: [5] -0.082 | [7] -0.175
inactive: [1] 0.111 | [2] 0.0323 | [6] 0.0959 | [3] -0.0263 | [4] -1.11 | [8] 0.1

COc1ccc(C[C@H]2NC[C@H](O)[C@H]2OC(C)=O)cc1
active: [1] -0.49 | [2] -0.228 | [3] -2.24 | [4] -1.04

COC1C(O)C(O[C@H]2CC[C@]3(C=O)C4C(CC[C@]3(O)C2)[C@@]2(O)CC[C@H](C3=CC(=O)OC3)[C@@]2(C)C[C@H]4OC(C)=O)OC(C)C1OC(C)=O (stereo not given in full)
inactive: [1] 0.109 | [2] 0.146 | [3] 0.0847 | [4] 0.082

CC(=O)OCC1=C(C(=O)O)N2C(=O)[C@@H](NC(=O)CCCC(N)C(=O)O)C2SC1 (stereo not given in full)
inactive: [1] 0.128 | [2] 0.143 | [3] 0.14 | [4] -0.0301

CO[C@H]1C[C@H](O[C@H]2CCC3(C=O)C4CCC5(C)C(C6=CC(=O)OC6)CCC5(O)C4CC[C@]3(O)C2)O[C@H](C)[C@H]1O (stereo not given in full)
active: [1] -0.95 | [2] -1.15 | [3] -3.9 | [4] -3.2

C#CCOC(=O)C1=CCCN(C)C1
inactive: [5] 0.0844 | [6] 0.129 | [7] 0.0951 | [8] 0.11

COc1cc(OC)c2c(c1)OC(c1ccc(OC)c(OC)c1)C(O)C2 (stereo not given)
inactive: [1] 0.123 | [2] 0.00653 | [3] 0.0915 | [4] 0.0594

CC1O[C@H](O[C@H]2C[C@@H](O)[C@]3(CO)C4C(O)C[C@]5(C)C(C6COC(=O)C6)CC[C@]5(O)C4CC[C@]3(O)C2)C(O)C(O)[C@H]1O (stereo not given in full)
inactive: [5] 0.151 | [6] 0.0734 | [7] 0.15 | [8] 0.134

C[C@]12C=CC(=O)C=C1CC[C@@H]1[C@@H]2CC[C@]2(C)C(=O)CC[C@@H]12
inactive: [1] 0.0143 | [2] 0.0386 | [3] -0.0049 | [4] 0.0547

COC1C[C@H](O[C@H]2CC[C@]3(C)C4CC[C@]5(C)[C@@H](C6=CC(=O)OC6)CC[C@]5(O)C4CC[C@]3(O)C2)OC(C)[C@H]1O (stereo not given in full)
active: [1] -0.209 | [2] -0.262 | [3] -3.79 | [4] -2.17

C=CCN1C[C@@H](C)N([C@H](c2ccc(C(=O)N(CC)CC)cc2)c2cccc(OC)c2)C[C@@H]1C
inactive: [5] 0.0848 | [6] 0.0464 | [7] 0.222 | [8] 0.00445

C=CCC1(C(C)CCC)C(=O)NC(=S)NC1=O (stereo not given)
inactive: [1] 0.103 | [2] 0.0758 | [3] 0.146 | [4] 0.0138

C[C@@H]1O[C@@H](O[C@H]2C[C@@H](O)[C@]3(CO)[C@H]4[C@H](O)C[C@]5(C)[C@@H](C6=CC(=O)OC6)CC[C@]5(O)[C@@H]4CC[C@]3(O)C2)[C@H](O)[C@H](O)[C@H]1O
active: [1] -2.32 | [2] -1.95 | [5] -0.747 | [6] -0.523 | [3] -3.06 | [4] -3.54 | [7] -4.02 | [8] -3.81

CN1C2CCC1CC(OC(=O)C(CO)c1ccccc1)C2 (stereo not given)
inactive: [5] 0.252 | [6] 0.166 | [7] 0.123 | [8] 0.223

C[C@@H]1O[C@@H](O[C@H]2CC[C@]3(C=O)[C@H]4CC[C@]5(C)[C@@H](C6=CC(=O)OC6)CC[C@]5(O)[C@@H]4CC[C@]3(O)C2)[C@H](O)[C@H](O)[C@H]1O
inactive: [1] 0.0221 | [2] 0.0427
active: [3] -3.36 | [4] -3.89

O.O=C1OC2(c3cc(Br)c([O-])cc3Oc3c2cc(Br)c([O-])[c]3[Hg])c2ccccc21.[Na+].[Na+] (stereo not given)
inactive: [1] 0.113 | [2] 0.0666 | [3] 0.139 | [4] 0.132

CCCCCCCCCCCCCCCC[n+]1ccccc1
inactive: [1] 0.0178 | [2] -0.00413
active: [3] -1.66 | [4] -2.21

C=CCN1CCc2cccc3c2[C@H]1Cc1ccc(O)c(O)c1-3
inactive: [5] 0.199 | [6] 0.00481 | [7] 0.133 | [8] 0.0436

O=c1cccc2n1C[C@@H]1CNC[C@H]2C1
inactive: [1] 0.0148 | [2] -0.00559 | [3] 0.016 | [4] 0.0651

C[C@@H]1CC[C@H]2[C@@H](C)C(=O)O[C@@H]3OC4(C)CC[C@@H]1[C@]32OO4
inactive: [1] 0.0266 | [2] 0.0821 | [3] 0.0419 | [4] -0.14

C/C=C(/C)C(=O)O[C@H]1CC[C@@]2(C)[C@@H]3CC[C@H]4[C@]5(O)C[C@H](O)[C@@]6(O)[C@@H](CN7C[C@@H](C)CC[C@H]7[C@@]6(C)O)[C@]5(O)C[C@@]42O[C@]13O
inactive: [1] 0.0954 | [2] 0.0385 | [3] 0.186 | [4] -0.0784
